# Measurements as given in PubChem BioAssay (NCI).
# Where “and” joins values, the source holds several entries; their conditions need not be identical. Equal entries are not always repeated. This is part of a sample that, as a whole, favours compounds with a hit. Of some 83,000 tested, about 20% had one in any assay.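 Each cell line was grown in a 96-well plate and treated with one concentration of compound for 48 hours. Values below 10 were considered active.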 Values without a mark were called inactive. Calls of active or inactive are those of the source.
# What was measured:
# Assay in all cases: NCI-60 one-dose screen, 48 h (100 = growth as untreated, 0 = no growth, -100 = all killed)
# Conditions in all cases: 10 µM unless noted
# NCI-H23 lung = test system: NCI-H23 lung
# NCI-H226 lung = test system: NCI-H226 lung
# NCI-H322M lung = test system: NCI-H322M lung
# HOP-62 NSCLC = test system: HOP-62 NSCLC
# NCI-H460 lung = test system: NCI-H460 lung
# HOP-92 NSCLC = test system: HOP-92 NSCLC
# NCI-H522 lung = test system: NCI-H522 lung
# A549/ATCC NSCLC = test system: A549/ATCC NSCLC
# 786-0 renal = test system: 786-0 renal
# COLO 205 colon = test system: COLO 205 colon
# DU-145 prostate = test system: DU-145 prostate
# K-562 leukemia = test system: K-562 leukemia
# MALME-3M melanoma = test system: MALME-3M melanoma
# MDA-MB-231 breast = test system: MDA-MB-231 breast
# RXF 393 renal = test system: RXF 393 renal
# SF-268 CNS = test system: SF-268 CNS
# SF-295 CNS = test system: SF-295 CNS
# SF-539 CNS = test system: SF-539 CNS
# UACC-257 melanoma = test system: UACC-257 melanoma
# M14 melanoma = test system: M14 melanoma
SMILES,growth (NCI-H23 lung),growth (NCI-H226 lung),growth (NCI-H322M lung),growth (HOP-62 NSCLC),growth (NCI-H460 lung),growth (HOP-92 NSCLC),growth (NCI-H522 lung),growth (A549/ATCC NSCLC),growth (786-0 renal),growth (COLO 205 colon),growth (DU-145 prostate),growth (K-562 leukemia),growth (MALME-3M melanoma),growth (MDA-MB-231 breast),growth (RXF 393 renal),growth (SF-268 CNS),growth (SF-295 CNS),growth (SF-539 CNS),growth (UACC-257 melanoma),growth (M14 melanoma)
C[C@H](O)CCC(=O)c1ccoc1,99.7%,99.2%,106%,108%,105%,111%,99.5%,97%,106%,116%,100%,96.5%,106%,108%,99.4%,98.9%,107%,102%,99.5%,108%
N#CC(NC(=O)CCl)=C(Cl)Cl,28.5%,70.8%,78.6%,73.2%,50.7%,-71.5% (active),-84.4% (active),66.8%,-72.2% (active),-90.4% (active),44.1%,-23.6% (active),-79.1% (active),1.44% (active),-78% (active),28.9%,89.9%,5.84% (active),3.34% (active),-91.1% (active)
COC[C@H]1OC(=O)c2coc3c2[C@@]1(C)C1=C(C3=O)[C@@H]2CCC(=O)[C@@]2(C)C[C@H]1OC(C)=O,56.5%,62.5%,35.3%,57.7%,43%,-0.194% (active),48.4%,10.1%,39.3%,65.2%,45.2%,70.7%,32.8%,67.8%,10.4%,51.8%,39.5%,28.6%,23%,
Oc1ccc(O)c(Cl)c1,96.2% and 88.3%,94.5% and 98.5%,109% and 98.2%,109%,99.7% and 102%,87.6% and 102%,-92.2% (active) and -1.35% (active),92.5% and 111%,108% and 112%,109% and 99.8%,103%,89.1% and 94.8%,106% and 103%,67.3% and 101%,93% and 113%,96% and 100%,103% and 118%,84.4% and 102%,88.1% and 102%,
CCCN1C(=O)NC(=O)C(CC)(N2C(=O)c3c(F)c(F)c(F)c(F)c3C2=O)C1=O (centres undefined),-52.1% (active),27.4%,-57.7% (active),-57.3% (active),-81% (active),-50.5% (active),-82.3% (active),-64.7% (active),-58.5% (active),-81.9% (active),-98.9% (active),-81.7% (active),-71.1% (active),-78.7% (active),-95.1% (active),-82.5% (active),-68.6% (active),-96.7% (active),-83.3% (active),
CC[C@H](C)[C@H]1O[C@]2(C=C[C@@H]1C)C[C@@H]1C[C@@H](C/C=C(\C)[C@@H](O[C@H]3C[C@H](OC)[C@@H](O[C@H]4C[C@H](OC)[C@@H](NC)[C@H](C)O4)[C@H](C)O3)[C@@H](C)/C=C/C=C3\CO[C@@H]4[C@H](O)C(C)=C[C@@H](C(=O)O1)[C@]34O)O2,-68.8% (active),-75.2% (active),-22.3% (active),-60.9% (active),-77.4% (active),-33.8% (active),-70.3% (active),-51.6% (active),-88.4% (active),-71.6% (active),-85.2% (active),-41.4% (active),-67.2% (active),-71.9% (active),-88.4% (active),-56% (active),-65.6% (active),-79.7% (active),-56.7% (active),
Cc1cc[c-]cc1.Fc1c[c-]c(-c2ccccn2)c(F)c1.[Pt+2].c1ccc([PH+](c2ccccc2)c2ccccn2)cc1,70%,58.1%,83.6%,90.6%,61.5%,56.3%,64.4%,41.8%,63.5%,32.9%,59.1%,23.9%,-2.32% (active),67.8%,32.6%,62.1%,72%,72.3%,87.2%,
CC[C@H](C)[C@H](NC(=O)[C@H]1CCCCN1C)C(=O)N(C)[C@H](C[C@@H](OC(C)=O)c1cccc(C(=O)N[C@@H](Cc2ccccc2)C[C@H](C)C(=O)OC)n1)C(C)C,22.4%,23.3%,40.3%,3.61% (active),7.06% (active),-0.87% (active),-11.6% (active),10.5%,14.5%,-71.6% (active),2.8% (active),5.5% (active),66.7%,2.42% (active),13.1%,13.9%,2.21% (active),-14% (active),47.6%,-8.11% (active)
CO/N=C1\CC[C@]2(C)[C@H]3CC[C@]4(C)C(=O)CC[C@H]4[C@@H]3C[C@@H]3SC(N)=N[C@@]32C1,99.4%,107%,105%,112%,98.9%,105%,94.9%,101%,98%,111%,87.9%,70.7%,94%,101%,104%,93.5%,99.1%,100%,101%,
O=C1C=C(N2CC2)c2ccccc2C1=O,41.4%,92%,91.1%,76%,23.2%,119%,52.7%,54.3%,104%,94.3%,12.1%,9.26% (active),106%,88.8%,85.9%,51.6%,23.6%,63.3%,83.1%,63.6%
CCC(=O)C(CC(C)N1CCCCCC1)(c1ccccc1)c1ccccc1 (centres undefined),91.6%,92.6%,84.7%,85.6%,103%,65.9%,83%,87.8%,87.4%,93%,102%,82.6%,93.6%,92.4%,129%,104%,89.7%,98.6%,100%,98.1%
C[C@]12CC[C@H]3[C@@H](C[C@@H]4SC(Nc5cccc(F)c5)=N[C@@]45CC(=O)CC[C@]35C)[C@@H]1CCC2=O,55.1%,71.9%,55.8%,20.4%,52%,68.9%,-43.7% (active),35.4%,-13.9% (active),47.6%,17.2%,-0.515% (active),22.8%,38.2%,-28.4% (active),55.7%,-18.8% (active),-5.93% (active),73%,44.8%
C[C@]12C[C@H](c3ccoc3)OC(=O)[C@H]1CC[C@@]1(C)[C@@H]2[C@H]2C=C[C@]1(O)C(=O)O2,102%,101%,79.1%,104%,108%,81.3%,68.1%,84.5%,91.9%,104%,109%,76.9%,101%,102%,102%,98.3%,91.1%,92.4%,86.2%,87.6%
CC[C@H](C)[C@H](NC(=O)[C@H]1CCCCN1C)C(=O)N(C)[C@H](C(=O)NC12CC(C(=O)N[C@@H](Cc3ccccc3)C[C@H](C)C(=O)OC)(C1)C2)C(C)C,97.7%,98.8%,91.9%,92.8%,101%,98.4%,74.2%,92%,103%,110%,105%,98.2%,106%,110%,108%,90.2%,102%,100%,102%,101%
